# TRPV1 PAM: enhances activation of the human vanilloid receptor TRPV1. TRPV1-expressing cells, Fluo-8 calcium influx, capsaicin EC20 potentiation. potentiation, % at 8.33 µM. hit rate 0.02% among 320,000; in the data active = potentiation above about 80%; inconclusive = between about 30% and that limit; also: 0% is about no effect
#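 Fluo-8 calcium influx in TRPV1-expressing cells, kinetic read (ex 480/em 520 nm). Compound added and read 3 min for agonist activity, followed by capsaicin at EC20 final and 2 min further read for enhancement.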
# ELG1 repair inh: ELG1-dependent DNA repair inhibition. Potency, µM (titrated, usually from 46.1 µM), inactives show at the top dose activity change, negative = inhibition, hits mostly inhibitors. hit rate 2.3% among 330,000. HEK293T ELG1-luciferase reporter, luminescence, 16 h; DNA damage induced by 5-fluorouridine. AID 504467; also: potency is read from the fitted curve at half-maximal effect; % is scaled to controls: 0 for no effect and ±100 for the full control effect; nearly all actives have a fitted effect of over 55% in size
#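 Luminescence from the luciferase reporter, measured 30 min after ONE-Glo reagent at room temperature, was the read-out. Beforehand, 2,000 cells per well were exposed for 16 hr at 37 °C to 5-fluorouridine together with compound or vehicle.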
# TRPV1 agonist: agonists of human vanilloid receptor 1 (TRPV1). TRPV1-expressing cells, Fluo-8 calcium influx, agonist mode. activation, % at 8.33 µM. hit rate 0.19% among 320,000. AID 540275; in the data active = activation above about 80%; inconclusive = between about 30% and that limit; also: 0% is about no effect
#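 TRPV1-expressing cells were cultured overnight at 35.5C and loaded with Fluo-8 calcium dye for 40 to 90 min at room temperature. After a 10 s baseline, compound was added and calcium influx was read kinetically for 3 min (ex 480/em 520 nm).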
# Giardia killer: Giardia lamblia killing; Giardia lamblia trophozoite viability; activity change, % at 7.66 µM, hits read low; hit rate 0.15% among 340,000; in the data active = activity change below about -80%; inconclusive = between about -30% and that limit;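 also: parasites exposed to compound for two days anaerobically before the ATP read; % is scaled to controls: 0 for no effect and ±100 for the full control effect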
#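 Anaerobic 48 hrs incubation at 37 deg C of 100 trophozoites/well with test compounds; ATPLite 1-Step luminescence, 15-30 min RT, reports cellular ATP as viability.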
# FUS yeast rescue: FUS proteinopathy suppression in yeast; hit rate 0.24% among 390,000; Potency, µM (doses to about 76.6 µM), hits mostly activators; S. cerevisiae FUS-expressing, growth rescue, OD600, 24 h; AID 1347120;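 also: potency is read from the fitted curve at half-maximal effect; plate controls were DMSO vehicle for no effect and reference control for full effect; nearly all actives have a fitted effect of over 55% in size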
#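 Cultures pregrown in 2.5% raffinose medium are shifted to minimal medium containing 2% galactose to express toxic FUS. Compounds are tested at several concentrations. After 24hr at 30C, growth is quantified at 600 nm absorbance.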
# An asterisk follows results filed as active; i = inactive; ? = inconclusive; . = no result shown. Rows were chosen to be rich in hits. Some 2.3% of all compounds tested hit in one or more screens of this group. Unless noted, calls follow the shape of the dose curve; as a rule, active = well fitted curve in the direction sought with a large enough effect; inconclusive = small, poorly fitted or top-dose-only effect, or another doubt; inactive = no such curve, though single readings can be large; an effect the other way counts as inactive or inconclusive.
SMILES,TRPV1 PAM,ELG1 repair inh,TRPV1 agonist,Giardia killer,FUS yeast rescue
O=C1/C(=N\S(=O)(=O)c2cccs2)C([n+]2ccc(CCCc3ccccc3)cc2)=C([O-])c2ccccc21,0.4,13µM*,0.7,-4.0,i
NC(=O)c1ccc2c(=O)n3c(-c4cc(Cl)c(N)c(Cl)c4)csc3nc2c1,0.0,10.3µM*,-2.7,-3.0,?
CC1CN(C(=O)Nc2ccc(C(=O)NCCc3ccccc3Cl)cc2)c2ccccc2S1 (stereo not drawn),.,.,.,.,i
O=C(CCC(=O)OCC(=O)c1ccc(Cl)cc1)Nc1ccc(Oc2ccccc2)cc1,.,.,.,.,i
CCCn1c2c(c(=N)c3c1CCC3)CCC2,3.6,18.3µM*,-2.6,6.0,i
COc1cccc(N2CCN(C(=O)c3ccc(CS(=O)Cc4ccc(Cl)cc4)o3)CC2)c1 (stereo not drawn),26.1,20.6µM*,-4.1,2.7,i
COc1cccc(N2CCN(C(=O)c3ccc(CS(=O)Cc4ccccc4Cl)o3)CC2)c1 (stereo not drawn),18.1,?,-1.7,20.2,i
CCCCCCCCC(=O)NC(NC(=S)N1CCOCC1)C(Cl)(Cl)Cl (stereo not drawn),-7.4,?,82.8*,1.0,i
Cc1cccc(NC(=O)/C(=C\c2ccco2)NC(=O)c2cccs2)c1,-3.8,-7.0%,0.1,-13.0,i
N#Cc1c(Oc2ccc3ccccc3c2)sc(C(=O)c2ccccc2)c1N,4.5,11.6µM*,8.8,-2.9,i
COc1ccccc1N=c1scc(-c2ccc3c(c2)NC(=O)CO3)n1CC1CCCO1 (stereo not drawn),-20.2,16.4µM*,15.5,21.7,i
OCCN(CCO)c1nc(-c2ccccc2)nc2c1oc1ccccc12,11.0,23.1µM*,21.9,-8.2,i
O=c1[nH]c(C2CCN(S(=O)(=O)Cc3ccccc3)CC2)nc2c1nnn2Cc1cccc(Cl)c1,19.1,-7.8%,0.0,-21.3,?
O=C(NCCN1CCOCC1)C1(C(F)(F)F)CC(CCCO)CCCO1 (stereo not drawn),.,.,.,-8.5,.
COCCn1cnc2c(c1=O)c1nc3ccccc3nc1n2/N=C/c1ccc(OC)c(OC)c1,-0.8,5.8µM*,3.0,-15.0,i
O=C(Nc1ccc(F)cc1Cl)C1CCN(c2ncnc3c2nc2n3CCCCC2)CC1,.,.,.,.,i
O=C(CCc1cccc(Cl)c1)N1CCCC(Nc2ccccc2)C1 (stereo not drawn),-1.9,-9.2%,83.6*,14.3,?
Cc1cc(N2CCN(S(=O)(=O)c3ccc(Cl)c(Cl)c3)CC2)c2ccccc2n1,2.1,?,-3.1,-4.3,i
C=CCc1ccccc1OCc1nc2ccc(C)cc2[nH]1,.,.,.,.,i
CCOc1ccc(CNC(=O)Cn2ccc3cc(S(=O)(=O)N4CCCCC4)ccc32)cc1,.,.,.,.,15.8µM*
C=CCn1c(=O)c2c3c(sc2n2c(Nc4ccccc4)nnc12)CCCC3,-9.6,20.6µM*,?,1.9,i
CC1(C)Cc2c(sc3c2c(=N)n(Cc2ccco2)c(=O)n3Cc2ccc(F)cc2)CO1,8.9,18.4µM*,24.9,10.4,i
Cc1cc(C=C2C(=O)c3ccccc3C2=O)c(C)n1-c1ccccc1,4.6,?,21.2,?,i
Cc1ccc(OCC(=O)Nc2cccc(S(=O)(=O)N3CCCCC3)c2)c([N+](=O)[O-])n1,-2.8,-16.7%,7.0,3.2,i
O=C(c1noc2c1CCCC2)N1CCC(CO)(Cc2ccccc2Cl)CC1,-11.6,20.6µM*,18.5,23.9,i
SMILES,TRPV1 PAM,ELG1 repair inh,TRPV1 agonist,Giardia killer,FUS yeast rescue
COc1cccc(-c2cc(C(=O)Nc3cc(C)n(Cc4ccc(Cl)cc4)n3)no2)c1,9.6,?,0.7,1.1,i
Cc1nnsc1C(=O)Nc1ccc(S(=O)(=O)N2CCCCC2)cc1,-15.3,11.6µM*,24.7,25.3,i
CC(NC(=O)c1ccc2c(c1)N(Cc1ccc(Cl)cc1)C(=O)c1ccccc1S2=O)c1ccccc1 (stereo not drawn),.,.,.,.,25.1µM*
O=[N+]([O-])c1ccc(-c2nc(-c3cccs3)c(-c3cccs3)[nH]2)cc1,-3.5,20.6µM*,8.3,1.1,i
Cc1nc(-c2cccc(F)c2)sc1CCNC(=O)Cc1ccc(F)cc1,.,.,.,.,i
CCOc1cc(/C=N/NC(=O)c2ccncc2)ccc1OS(C)(=O)=O,-14.6,5.5%,-6.9,7.8,.
Cc1ccc(C(=O)Nc2ccc(S(=O)(=O)N3CCOCC3)cc2)cc1,-2.0,-28.2%,?,1.5,i
CCC[n+]1c2ccccc2cc2ccccc21,-11.4,23.1µM*,8.1,-12.8,i
CCOc1ccc(NC(=O)CSc2cn(CC(=O)N3CCCCCC3)c3ccccc23)cc1,.,.,.,.,i
N#CC1=C(N)N2C(=C(C#N)C1c1cccc(Br)c1)Nc1ccccc12 (stereo not drawn),2.9,2.91µM*,4.2,8.7,i
O=C(c1cnc(N2CCCCC2)c2ccccc12)N1CCN(c2cccc(Cl)c2)CC1,.,.,.,.,i
Cc1cc(C)n(-c2ccc(C(=O)Nc3cccc(S(=O)(=O)N(C)C)c3)cc2)n1,0.4,9.2µM*,?,11.1,.
Cc1cc(C)cc(C(=O)Nc2ccc(N3CCN(C(=O)c4ccco4)CC3)cc2)c1,1.9,20.6µM*,-3.3,2.0,.
C/C(=N\Nc1cc(N2CCOCC2)nc(C)n1)c1cccc([N+](=O)[O-])c1,-3.7,14.6µM*,1.0,12.4,i
CCOc1ccc(C2=CS/C(=C(\C#N)c3nnc4n3CCCCC4)N2CC)cc1,22.2,?,-2.7,6.8,i
CC1Cc2ccccc2N1C(=O)C1CCCN(S(=O)(=O)c2cccc3cccnc23)C1 (stereo not drawn),-8.4,20.6µM*,24.5,-2.9,?
CC(/C=N/n1c(-c2ccc(C)cc2)n[nH]c1=S)=C\c1ccco1,-6.5,3.1%,23.0,1.0,.
O=c1c(-c2ccc(F)cc2)coc2cc(O)ccc12,-5.1,?,-2.4,?,i
CCOC(=O)N1CCN(C(=O)CCCn2c(=S)[nH]c3ccccc3c2=O)CC1,-3.3,.,5.3,-6.0,i
CC(C)CNC(=S)NC(=O)c1csc([N+](=O)[O-])c1,23.8,-3.6%,11.5,-86.9*,i
O=C(CN1CCN(S(=O)(=O)c2ccccc2)CC1)Nc1ccc([N+](=O)[O-])cc1,-13.8,20.6µM*,12.8,11.1,i
Clc1ccc(N2CCN(/N=C/c3ccncc3)CC2)cc1,.,20.6µM*,.,-11.2,i
Cc1ccc(CSCC(=O)N/N=C/c2ccc(OCC(=O)Nc3ccc(C)cc3)cc2)cc1,-0.5,?,?,-10.7,.
COC(=O)CN1C(=O)CSc2ccc(S(=O)(=O)Nc3cccc(Br)c3)cc21,.,.,.,.,i

# Bioassay records: PubChem, National Center for Advancing Translational Sciences (NCATS)
